Compound activity as filed in PubChem BioAssay.
ssDAF12 agonist = S. stercoralis DAF-12 activation, primary screen. HEK293 ssDAF-12/GRIP1 lit1-tk-luc reporter, luminescence; % of 3 µM dafachronic acid response. activation, % at 6.8 µM. 370,000 compounds, 1% hits;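 active means activation above the mean over all tested compounds plus 3 SD, cut at about 0.9% in these data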;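 further: 0% = DMSO-only wells and 100% = 3 µM delta7-dafachronic acid wells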
DAX1 inh-1 = NR0B1 (DAX1) inhibition. P51843. AID 504766. 340,000 compounds, 0.99% hits. inhibition, % at 6.75 µM. HEK293 Gal4-DAX1 luciferase reporter, luminescence;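 active means inhibition above the mean over all tested compounds plus 3 SD, cut at about 4.2% in these data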;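 further: 0% = DAX1-transfected cells with DMSO and 100% = empty-vector control cells with DMSO; inhibition shows as a rise in luminescence from relieved DAX1 repression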
Target sequence (P51843 207-470 limits assumed): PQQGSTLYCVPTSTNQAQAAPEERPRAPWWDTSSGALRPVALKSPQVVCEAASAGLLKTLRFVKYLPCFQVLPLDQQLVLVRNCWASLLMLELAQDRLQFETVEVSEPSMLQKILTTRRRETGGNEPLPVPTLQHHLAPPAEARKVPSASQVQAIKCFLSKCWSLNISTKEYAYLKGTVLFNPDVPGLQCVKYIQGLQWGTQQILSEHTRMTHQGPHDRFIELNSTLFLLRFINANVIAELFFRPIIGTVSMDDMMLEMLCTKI
DAX1 inh-2 = inhibitors of DAX1 repression of SF-1 activated StAR promoter; HEK293T StAR-luciferase reporter, SF-1/DAX-1 repression relief; inhibition, % at 6.8 µM; 370,000 compounds, 1.1% hits;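 active means inhibition above the mean over all tested compounds plus 3 SD, cut at about 3.6% in these data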;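 further: 0% = DAX-1 cells with DMSO and 100% = cells lacking DAX-1 with DMSO; higher inhibition means more luminescence from relief of DAX-1 repression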
hgDAF-12 ag = hgDAF-12 agonism, primary luciferase screen; HEK293 GAL4-hgDAF12 UAS-luciferase reporter, agonist luminescence; normalized to butyrate control; activation, % at 6.8 µM; 370,000 compounds, 1.8% hits; AID 687014;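 active means activation above a cutoff set at the mean of all screened compounds plus 3 SD, cut at about 10% in these data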;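 further: 0% = DMSO wells and 100% = sodium butyrate wells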
hcDAF12 agonist = activators of H. contortus DAF-12 nuclear receptor; HEK293 hcDAF-12 lit1-tk-luc reporter, luminescence; 0% DMSO, 100% Δ7-dafachronic acid; activation, % at 6.8 µM; 370,000 compounds, 1.4% hits; AID 652067;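 active means activation above the mean of all tested compounds plus 3 SD, cut at about 5.5% in these data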;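 further: 100% = response to 3 µM Δ7-dafachronic acid high control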
hgDAF12 conf = confirmation of H. glycines DAF-12 agonists; shares compounds with hgDAF-12 ag; HEK293 GAL4-hgDAF12 luciferase reporter, agonist mode; percent of butyrate response; activation, % at 6.8 µM; 3,300 compounds, 80% hits;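 active means mean activation over triplicate wells above the hit cutoff derived from the earlier primary screen, cut at about 11% in these data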;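 further: 0% = DMSO low control and 100% = 2 mM sodium butyrate high control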
LXR ag 2 = activates human LXR-beta, counter-screen for DAF-12 agonists. HEK293 Gal4-LXR luciferase reporter, 24 h. activation, % at 6.8 µM. 3,300 tested, under 10 active. shares compounds with hgDAF-12 ag. AID 743051;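 active means mean activation of the triplicate above a set limit carried over from the primary screen, none filed active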
Starred values were filed as active, the others as inactive; . = no result given. The list is not random: actives were taken first. Their share in the collection is about 4.1%.

SMILES	ssDAF12 agonist	DAX1 inh-1	DAX1 inh-2	hgDAF-12 ag	hcDAF12 agonist	hgDAF12 conf	LXR ag 2
CCOc1ccc(NC(=O)CN(c2ccc(OC)cc2)S(C)(=O)=O)cc1	-1	0	2	5	2	.	.
C=CCNC(=S)N(C)[C@H]1C[C@H]2c3[nH]c4c(-c5ccccc5)cccc4c3CCN2C(=O)[C@H]1[C@H](C)O	-1	.	0	-1	0	.	.
C/C(CC(=O)Nc1c(C)cc(C)cc1C)=N\NC(=O)OC(C)(C)C	0	3	1	13*	1	1	0
O=C(N/N=C/c1cccc(OC(=O)c2ccco2)c1)c1ccc(F)cc1	0	1	3	17*	3	13*	0
CCc1cc2cc(C(=O)Nc3ccccc3F)sc2s1	0	4	3	15*	6.4*	18*	1
COCCOC(=O)CSc1ncccc1-c1nc2cc(C)c(C)cc2[nH]1	1	-1	2	9	4	.	.
COc1ccc(-c2cc(=O)oc3cc(O)ccc23)cc1	-1	0	0	4	-1	.	.
NC(=O)c1cc(N)ccc1N1CCCCC1	-2	.	-1	22*	0	1	0
CCOC(=O)C(C)On1c(-c2ccc(Cl)cc2)nc2ccc([N+](=O)[O-])cc21 (stereo not drawn)	0	2	2	14*	2	20*	1
CCn1c(SCC(=O)N2CCOCC2)nc2c([nH]c3ccccc32)c1=O	1	0	0	0	5	.	.
CN1C(=O)/C(=C/C=C2\SCCN2C)N(C)C1=S	0	1	2	14*	2	15*	1
Cc1ccc(N=c2oc3cc(O)ccc3cc2C(N)=O)cc1	-1	0	2	18*	5	5	0
Fc1ccccc1-c1n[nH]c(=S)n1N=Cc1ccc(OCc2ccccc2)cc1	-2	.	0	3	-3	.	.
COc1ccc(/C=N/NC(=O)c2sccc2C)c2ccccc12	0	6.2*	1	15*	3	5	0
O=C(NCc1ccc(Cl)cc1)c1cnn2ccccc12	0	1	3.8*	18*	3	13*	1
COc1ccc(/C=C/c2nnc(NC(C)=O)s2)cc1	0	2	3	14*	5	16*	1
O=C(Nc1cccc(Cl)c1Cl)c1csc([C@H]2C[C@H](O)[C@@H](CO)O2)n1	0	.	2	15*	5	13*	1
Cn1cc(C2(c3c[nH]c4ccccc34)CCN(C(=O)OC(C)(C)C)CC2)c2ccccc21	0	.	-2	3	4	.	.
COC(=O)c1ccc(S(=O)(=O)N2CCC(NC(=O)COc3ccc(F)cc3)CC2)cc1	-1	.	-1	2	0	.	.
CC(C)C[C@H]1COc2cccc(F)c2S(=O)(=O)N1Cc1cn(Cc2ccc(Cl)cc2)nn1	-1	.	0	-3	1	.	.
Cn1ccs/c1=N\C(=O)Nc1cccc(Cl)c1	0	1	3	16*	2	11*	1
Cc1occc1C(=O)N/N=C/c1ccc(OCc2ccccc2)cc1	-1	3	1	8	4	.	.
CCOC(=O)Cc1csc(NC(=O)c2ccco2)n1	-1	1	3	13*	1	4	0
CC(=NNc1ccc([N+](=O)[O-])cn1)c1ccccc1	0	1	2	13*	1	16*	1
CCOc1cc(/C=N/NC(=O)N/N=C/c2ccc(O)c(OCC)c2)ccc1O	1.1*	.	-1	14*	5	16*	1
O=C(C1CC(c2ccccc2O)=NO1)N1CCCC1 (stereo not drawn)	-1	-1	1	14*	1	2	0
Cc1ccc(N2Cc3ccccc3C2=S)cc1	1	2	4	21*	4	20*	1
CNc1oc(/C=C/c2ccccc2)nc1C#N	1.6*	1	2	13*	5	18*	1
Cc1ccc(-c2nc(-c3ccncc3)no2)cc1C	0	4	2	18*	2	19*	1
CCc1ccc(/C=N\NC(=O)c2ccc(Br)o2)s1	0	2	3	15*	3	13*	0
